Measurements as given in PubChem BioAssay AID1159580 (chemical genetic matrix, 2015).
Where “and” joins values, the source holds several entries; their conditions need not be identical. Identical values can stand only once. Among all 5,500 compounds or so, about 2,000 (36%) were called active. Inconclusive results (about 18%) are left out. Rule as the data show it: active = normalized growth mostly below about 0.91 (no sharp cut-off); inconclusive = no clear call, values can overlap the other calls; inactive = mostly above about 0.92. This is one part of the list.

Test: chemical genetic growth profiling, strain panel (AID 1159580);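 also: tested at 20 µM; growth read once vehicle control cultures reached saturation at 30 °C; 1 = growth at the plate median or of vehicle wells; lower values mean less growth of the strain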
Details: S. cerevisiae deletion strains, growth OD

Measured: normalized growth

COc1ccc(OC)c(C(O)C(C)N)c1 (stereo not given)
inactive: locus YAL013W, strain DEP1, stronger effect = lower value 1.02 and 1.01 | locus YAL021C, strain ccr4, stronger effect = lower value 1 | locus YAL026C, strain drs2, stronger effect = lower value 0.993 | locus YAL030W, strain snc1, stronger effect = lower value 0.998 | locus YAL040C, strain CLN3, stronger effect = lower value 0.977 | locus YBL061C, strain skt5, stronger effect = lower value 0.996 | locus YBR009C, strain hhf1, stronger effect = lower value 1.01 | locus YBR021W, strain FUR4, stronger effect = lower value 1.01 | locus YBR023C, strain chs3, stronger effect = lower value 0.998 | locus YBR171W, strain sec66, stronger effect = lower value 0.991 | locus YBR229C, strain ROT2, stronger effect = lower value 1.02 | locus YBR231C, strain swc5, stronger effect = lower value 0.977 | locus YBR279W, strain paf1, stronger effect = lower value 1 | locus YCL011C, strain gbp2, stronger effect = lower value 1.01 | locus YCL016C, strain dcc1, stronger effect = lower value 1.01 | locus YCL029C, strain bik1, stronger effect = lower value 0.99 | locus YCL061C, strain MRC1 (second series), stronger effect = lower value 1.02 | locus YCL061C, strain MRC1, stronger effect = lower value 0.99 | locus YCL069W, strain vba3, stronger effect = lower value 1 | locus YCR088W, strain abp1, stronger effect = lower value 0.998 | locus YDL005C, strain med2, stronger effect = lower value 0.994 | locus YDL035C, strain GPR1, stronger effect = lower value 1.01 | locus YDL040C, strain nat1, stronger effect = lower value 0.996 | locus YDL074C, strain BRE1, stronger effect = lower value 1.05 | locus YDL101C, strain DUN1, stronger effect = lower value 1.03 | locus YDL134C, strain PPH21, stronger effect = lower value 1.03 | locus YDL185W, strain tfp1, stronger effect = lower value 0.988 | locus YDL192W, strain arf1, stronger effect = lower value 0.99 | locus YDR001C, strain nth1, stronger effect = lower value 0.99 | locus YDR069C, strain doa4, stronger effect = lower value 0.999 | locus YDR101C, strain arx1, stronger effect = lower value 0.981 | locus YDR137W, strain rgp1, stronger effect = lower value 1.03 | locus YDR150W, strain NUM1, stronger effect = lower value 1.02 | locus YDR159W, strain sac3, stronger effect = lower value 1.01 | locus YDR162C, strain NBP2, stronger effect = lower value 1.05 | locus YDR195W, strain ref2 0.948 | locus YDR297W, strain sur2, stronger effect = lower value 0.998 | locus YDR318W, strain mcm21, stronger effect = lower value 0.977 | locus YDR334W, strain swr1, stronger effect = lower value 0.993 | locus YDR335W, strain msn5, stronger effect = lower value 0.997 | locus YDR363W, strain ESC2, stronger effect = lower value 1.03 | locus YDR388W, stronger effect = lower value 0.977 | locus YDR392W, strain spt3, stronger effect = lower value 1.01 | locus YDR502C, strain sam2, stronger effect = lower value 1 | locus YEL003W, strain gim4, stronger effect = lower value 1 | locus YEL037C, strain rad23, stronger effect = lower value 0.991 | locus YEL061C, strain CIN8 (second series), stronger effect = lower value 0.983 | locus YEL061C, strain CIN8, stronger effect = lower value 1.01 | locus YER002W, strain NOP16, stronger effect = lower value 0.993 | locus YER015W, strain faa2, stronger effect = lower value 0.99 | locus YER016W, strain bim1, stronger effect = lower value 0.998 | locus YER110C, stronger effect = lower value 0.981 | locus YER111C, strain swi4, stronger effect = lower value 1 | locus YER155C, strain BEM2 (second series), stronger effect = lower value 0.988 | locus YER155C, strain BEM2, stronger effect = lower value 1.01 | locus YER167W, strain BCK2, stronger effect = lower value 1.01 | locus YFR010W, strain ubp6, stronger effect = lower value 0.99 | locus YGL078C, strain dbp3, stronger effect = lower value 0.997 | locus YGL086W, strain mad1, stronger effect = lower value 0.983 | locus YGL167C, strain pmr1, stronger effect = lower value 0.998 | locus YGL173C, strain kem1, stronger effect = lower value 0.991 | locus YGL227W, strain vid30, stronger effect = lower value 0.991 | locus YGL240W, strain doc1, stronger effect = lower value 0.981 | locus YGL248W, strain PDE1, stronger effect = lower value 1.03 | locus YGL253W, strain hxk2, stronger effect = lower value 0.998 | locus YGR078C, strain PAC10, stronger effect = lower value 1.04 | locus YGR135W, strain pre9, stronger effect = lower value 1.03 | locus YGR229C, strain SMI1, stronger effect = lower value 1.03 | locus YGR252W, strain gcn5, stronger effect = lower value 0.947 | locus YHR013C, strain ard1, stronger effect = lower value 0.99 | locus YHR027C, strain rpn1, stronger effect = lower value 1 | locus YHR030C, strain SLT2, stronger effect = lower value 1 and 1.03 | locus YHR079C, strain IRE1 (second series), stronger effect = lower value 0.988 | locus YHR079C, strain IRE1, stronger effect = lower value 1.05 | locus YHR094C, strain hxt1, stronger effect = lower value 0.99 | locus YHR129C, strain ARP1, stronger effect = lower value 1.01 | locus YHR142W, strain chs7, stronger effect = lower value 1.01 | locus YHR200W, strain rpn10, stronger effect = lower value 0.993 | locus YIL066C, strain RNR3, stronger effect = lower value 1.01 | locus YIL073C, strain SPO22, stronger effect = lower value 1 | locus YIL125W, strain kgd1, stronger effect = lower value 0.995 | locus YIR030C, strain dcg1, stronger effect = lower value 0.988 | locus YJL092W, strain hpr5, stronger effect = lower value 0.997 | locus YJL095W, strain BCK1 (second series), stronger effect = lower value 0.997 | locus YJL095W, strain BCK1, stronger effect = lower value 1.04 and 1.03 | locus YJL115W, strain asf1, stronger effect = lower value 0.99 | locus YJL129C, strain trk1, stronger effect = lower value 0.997 | locus YJL134W, strain LCB3, stronger effect = lower value 1.01 | locus YJL154C, strain vps35, stronger effect = lower value 0.998 | locus YJL164C, strain tpk1, stronger effect = lower value 1.01 | locus YJL166W, strain qcr8, stronger effect = lower value 0.974 | locus YJL168C, strain set2, stronger effect = lower value 0.989 | locus YJL187C, strain SWE1 (second series), stronger effect = lower value 1.02 | locus YJL187C, strain SWE1, stronger effect = lower value 1 | locus YJR043C, strain POL32, stronger effect = lower value 0.977
